Screening results from PubChem BioAssay.
RBX1-CUL1 inh: inhibitors of human ROC1-CUL1 ubiquitin ligase activity; in vitro K48 di-Ub FRET, acceptor:donor ratio, 45 min; inhibition, % at 10 µM; 0.6% of 140,000 active; AID 1347404; in the data active means inhibition above about 25%
Numbers stand for hits; – = inactive. Only a selection was taken, and hits are over-represented in it overall.

SMILES	RBX1-CUL1 inh
Cc1ccc(N2C(=O)NC(=O)C(C=Nc3ncc(Br)cc3Br)C2=O)cc1 (stereo unspecified)	–
COc1ccccc1NC(=O)C(=O)N/N=C/c1cc2c(cc1Br)OCO2	–
Cn1cc(C(c2cccs2)c2cn(C)c3ccccc23)c2ccccc21	–
N=C1/C(=C\c2ccc(OC(=O)c3ccc(F)cc3)c(Cl)c2)C(=O)N=C2SC(c3ccco3)=NN12	–
CSc1ccccc1C(=O)NCc1c(C)ncc2c1CCN(C(=O)c1cc(F)c(F)cc1F)C2	–
CCOc1c(Br)cc(/C=C2/C(=O)N(c3cccc(C(=O)O)c3)N=C2C)cc1OC	91
COc1ccc(-c2csc(NC(=O)c3cccc4ccccc34)c2C(=O)O)cc1	–
O=C(/C=C/c1ccc(F)cc1)n1cccn1	–
C=CCc1cc(/C=c2/sc3n(c2=O)C(c2ccc(OC)cc2OC)C(C(=O)OCC)=C(C)N=3)cc(OC)c1O (stereo unspecified)	–
O=C(CCC(=O)Nc1ccc(Cl)cc1Cl)NNC(=O)c1ccc(Cl)cc1	–
NC(=O)c1ccc(NC(=O)COc2ccc(S(=O)(=O)NC3CCCC3)cc2)cc1	–
Cc1ccc(/C=C\c2ccc3ccccc3c2)cc1	–
O=C1C(=O)N(c2ccccc2)C(=Nc2ccccc2)C(=Nc2ccccc2)N1c1ccccc1	–
CCOC(=O)C1=C(c2ccccc2)N=c2s/c(=C/c3ccccc3O)c(=O)n2C1c1cccc(OC)c1 (stereo unspecified)	–
COC(=O)C(O)(C1C(=O)N(c2ccccc2)N=C1C)C(F)(F)F (stereo unspecified)	75
Cc1ccccc1COc1ccc(Br)cc1/C=C1\C(=O)NN(c2ccccc2)C1=O	49.5
C(=N\N(c1ccccc1)c1ccccc1)/c1ccco1	–
Cc1oc(-c2ccc(Cl)cc2)nc1CN(C)C1CCOCC1	–
COCC(=O)Nc1nc2c(C)cccc2s1	–
C=CCN1C(=O)/C(=C/c2cc3c(cc2Br)OCO3)C(=O)NC1=S	–
Cc1ccc2[nH]c3c(c2c1)CCC/C3=N\N=C1/CCCc2c1[nH]c1ccc(C)cc21	–
O=C(O)c1ccccc1SCCSc1nc2ccccc2o1	33.8
O=C1Nc2ccc(F)cc2C12NC(c1ccccc1)C([N+](=O)[O-])C2c1ccccc1 (stereo unspecified)	–
Cc1ccc(C2=C/C(=C\c3c(Cl)cccc3Cl)C(=O)O2)cc1	–
Clc1ccccc1C1NCCS1 (stereo unspecified)	31
SMILES	RBX1-CUL1 inh
O=C(Nc1sc2c(c1C(=O)O)CCCCC2)c1ccccc1	–
COc1ccc2c(c1)C=C1C(=CC(=O)CC1(C)C)O2	111
CSc1c(C#N)c(N)nc2c(N=Nc3ccc(S(N)(=O)=O)cc3)c(N)nn12	84
O=C1NN(c2cccc(Cl)c2)C(=O)/C1=C/c1ccc2c(c1)OCO2	–
Cc1ccccc1N1CC(C(=O)Nc2c(C)cccc2C)CC1=O (stereo unspecified)	–
CCOc1ccc(/C=C2/C(=O)NN(c3ccc(Cl)cc3)C2=O)cc1OC	–
Cc1oc(-c2ccc(Cl)cc2)nc1CN1CCCCC1C (stereo unspecified)	–
CCOC(=O)c1ccc(NC2(C)C(=O)c3ccccc3C2=O)cc1	–
O=C(O)/C=C/c1cc(Br)ccc1OCc1ccc(F)cc1	–
O=C1C(=Nc2ccc(F)cc2)C(N2CCOCC2)C(=O)c2ccccc21 (stereo unspecified)	50
NCCCSc1nc2c(c(=O)n1Cc1ccccc1)C1(CCCCC1)Cc1ccccc1-2	92
COc1ccccc1C1C(C(=O)c2ccccc2)C(=O)C(=O)N1CCN1CCOCC1 (stereo unspecified)	–
CCc1ccc(/C=C2\C(=O)NN(c3ccc(I)cc3)C2=O)cc1	–
COc1ccc(C(=O)C(c2c(C)[nH]c3ccccc23)c2c(C)[nH]c3ccccc23)cc1	–
O=C1C(C2Nc3ccccc3C2=O)=Nc2ccccc21 (stereo unspecified)	–
CC(=O)N1c2ccccc2C(=O)C1C (stereo unspecified)	–
CCOC(=O)c1nn(-c2cccc(Cl)c2)cc1C(=O)c1ccc(Cl)cc1	–
O=C(NCc1cccnc1)c1ccc(N2CCC(NCC3CCCN(c4ncccn4)C3)CC2)cc1 (stereo unspecified)	–
Cc1ccnc(NC(=O)c2ccc(Cl)cc2Cl)c1	–
Cc1ccc(-c2n[nH]c(=S)n2/N=C/C=C/c2ccco2)cc1	–
CCOc1cc(C=C2C(=O)OC(C)(C)OC2=O)ccc1OCC#N	–
O=C(O)C1=NN(c2ccccc2)C(=O)/C1=C\c1cccs1	26
CC(=O)N=C1C(=O)c2ccccc2C(=O)C1N1CCN(c2ccc(F)cc2)CC1 (stereo unspecified)	–
CCc1[nH]nc2c1C(c1ccncc1)C(C#N)C(=N)O2 (stereo unspecified)	–
O=C(/C=C/c1ccco1)Nc1ccc2oc(-c3cccnc3)nc2c1	54
